{"source": "PubChem BioAssay (EPA / NIEHS)", "note": "Inconclusive results are not listed. Activity calls are given as the source filed them. The calls were made as follows: active = hit-call score of the fitted dose curve at least 0.9, where 1 is the maximum; inconclusive = response in the unintended direction; inactive = score below 0.9.", "data": [{"assay": "Tanguay_ZF_120hpf_BRAI_legacy: (Legacy) Oregon State University Tanguay Lab 120 Hour Post-fertilization zebrafish Assay for Brain Malformation (AID 2283641)", "experimental": "Tanguay_ZF_120hpf_legacy is a whole embryo, multiplexed endpoint assay using zebrafish larvae exposed for 120 hours post fertilization on a 96-well plate.Tanguay_ZF_120hpf_BRAI_legacy is one of one assay component(s) measured or calculated from the Tanguay_ZF_120hpf_legacy assay. It is designed to make measurements of zebrafish development as detected with brightfield microscopy of developing zebrafish embryos.Data from the assay component Tanguay_ZF_120hpf_BRAI_legacy was analyzed into 1 assay endpoints. This assay endpoint, Tanguay_ZF_120hpf_BRAI_legacy, was analyzed in the positive analysis fitting direction relative to DMSO as the negative control and baseline of activity. Using a type of morphology reporter, gain-of-signal activity can be used to understand changes in developmentals as they relate to the whole embryo. To generalize the intended target to other relatable targets, this assay endpoint is annotated to the zebrafish development intended target family, where the subfamily is brain morphogenesis.\nZebrafish husbandry: Tropical 5D wild-type adult zebrafish were housed in at an approximate density of 1000 per 100 gallon tank at the Sinnhuber Aquatic Research Laboratory, Oregon State University, Corvallis, OR. Each tank was kept at standard laboratory conditions of 28C on a 14-h light/10-h dark photoperiod in fish water consisting of reverse osmosis water supplemented with a commercially available salt (Instant Ocean). Spawning funnels were placed into the tanks the night prior, and embryos were collected and staged. […] Ten microliters of each row of dilution plate 2 was added to 2 exposure plates. The final DMSO concentration used was 0.64% (vol/vol). Thirty-two embryos were also exposed to 5uM trimethyltin chloride (positive control). Plates were sealed to prevent evaporation and foil covered to reduce light exposure and kept in a 28C incubator. Embryos were statically exposed until 120 hpf. At 24 hpf, embryos were assessed for photomotor response using a custom photomotor response analysis tool (PRAT) and for developmental toxicity endpoints (MO24: mortality at 24 hpf, DP: developmental progression, SM: spontaneous movement, and NC: notochord distortion). At 120 hpf, locomotor activity was measured using Viewpoint Zebralab and assessed for 18 endpoints. Zebrafish acquisition and analysis program (ZAAP), a custom program designed to inventory, acquire, and manage zebrafish data, was used to collect developmental endpoints as either present or absent (i.e., binary responses were recorded). If mortality occurred for an embryo (at either 24 or 120 hpf), the non-mortality endpoints were not measured.", "values": [{"compound": "Oc1cc(Cl)c(Cl)cc1Cl", "outcome": "inactive"}, {"compound": "CN(C)C(=S)S", "outcome": "inactive"}, {"compound": "O=C(N[C@H]1CN2CCC1CC2)c1ccc2c(c1)OCCO2", "outcome": "inactive"}, {"compound": "CCCCCCCCCCCCc1cccc(S(=O)(=O)O)c1", "outcome": "inactive"}, {"compound": "O=C(O)C1(c2ccc3c(c2)OC[C@H](Cc2ccc(-c4ccccc4)cc2)[C@H]3O)CCCC1", "outcome": "inactive"}, {"compound": "OCCN(CCO)CCO", "outcome": "inactive"}, {"compound": "N#Cc1cccnc1", "outcome": "inactive"}, {"compound": "Clc1cccc(Cl)c1Cl", "outcome": "inactive"}, {"compound": "CC(C)(C)c1ccccc1O", "outcome": "inactive"}, {"compound": "CC(C)O.CC(C)O.OCCN(CCO)CCO.OCCN(CCO)CCO.[Ti]", "outcome": "inactive"}, {"compound": "COc1ccccc1N", "outcome": "inactive"}, {"compound": "Cc1cc(C)cc(C)c1", "outcome": "inactive"}]}]}
